High-throughput results: PubChem, National Center for Advancing Translational Sciences (NCATS)
IP6K1 inh = inhibitors of human IP6K1 | AID 1645851 | IP6K1 kinase, ADP-Glo luminescence, 2 h; hits give low values | activity change, % (series mostly up to about 58 µM) | 140,000 compounds, 0.81% hits; in the data active = activity change below about -25%; note: % is set by controls: 0 for no effect and ±100 for the full control effect
Target sequence (Q92551 whole entry, looked up): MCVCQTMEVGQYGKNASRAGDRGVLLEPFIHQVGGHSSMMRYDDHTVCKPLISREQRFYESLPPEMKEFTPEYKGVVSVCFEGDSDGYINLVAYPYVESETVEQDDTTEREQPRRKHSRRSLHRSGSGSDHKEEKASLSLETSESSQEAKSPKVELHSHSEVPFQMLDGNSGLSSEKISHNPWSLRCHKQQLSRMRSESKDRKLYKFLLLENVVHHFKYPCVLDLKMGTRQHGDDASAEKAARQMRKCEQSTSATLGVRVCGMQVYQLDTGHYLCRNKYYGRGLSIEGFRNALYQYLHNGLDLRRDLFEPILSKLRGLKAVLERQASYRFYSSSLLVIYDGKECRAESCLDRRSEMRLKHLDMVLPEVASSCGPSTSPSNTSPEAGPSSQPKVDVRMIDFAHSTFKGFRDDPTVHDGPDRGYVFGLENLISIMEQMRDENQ
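ADP-Glo luminescence measures ADP made by human IP6K1 during a 2 h RT reaction with ATP/IP6 (mix at 1.3 mM/130 uM); top library doses 57.5 and 19.1 uM final.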
KDM5B inhibitor = inhibitors of human KDM5B histone demethylase; Q9UGL1; KDM5B demethylase, FDH-coupled NADH fluorescence (FDH is formaldehyde dehydrogenase); Potency, µM (series often up to 57.7 µM), hits mostly inhibitors; 220,000 compounds, 2.6% hits; AID 1347165; active = well fitted inhibition curve with a large enough effect; inconclusive = small, poorly fitted or top-dose-only effect; inactive = no such curve, though single readings can be large or run the other way; note: potency is the fitted concentration of half-maximal effect; 0% is about no effect; nearly all actives have a fitted effect of over 70% in size
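Inhibition is measured as reduced NADH fluorescence generation from FDH coupling to formaldehyde release. Truncated KDM5BΔAP at 200 nM final acts on H3K4me3 peptide (12.5 µM in substrate mix) in pH 7.5 HEPES buffer with Tween-20, 30 min, room temperature.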
* marks the source's active call; other numbers are inactive results; i = inactive; ? = inconclusive; · = no result shown. Rows were chosen to be rich in hits. Some 2.8% of all compounds tested hit in one or more screens of this group.

SMILES	IP6K1 inh	KDM5B inhibitor
CC(C)NC(=O)c1cc(-c2ccccc2F)cc2c1OCCN2Cc1cccnc1	-15	22µM*
Cc1ccc2nc(/C=C/c3ccc([N+](=O)[O-])cc3)ccc2c1	·	i
COCCOc1ncccc1-c1noc([C@@H]2CCCN2Cc2ccc(S(C)(=O)=O)cc2)n1	6	i
CCc1ccc2oc(=O)cc(-c3oc4ccccc4c3NC(C)=O)c2c1	·	i
COc1cccc(C(=O)c2sc(Nc3ccc(Cl)cc3C)nc2N)c1	·	i
CC(C)NC(=O)c1nc(-c2ccc(Cl)cc2Cl)c2cnccn12	-11	79µM*
COc1cccc(Nc2nc(-c3ccc(CNC(C)=O)s3)cs2)c1	·	i
COc1ccc(-c2cc(C(=O)NC3CCN(C)CC3)c3ccccc3n2)cc1OC	·	i
CNC(=O)c1cc(C2CC2)nc2onc(C3CCN(C(=O)c4cccc(Cl)c4)C3)c12 (centres undefined)	-11	·
Cc1noc(-c2cccn3c(CNC(=O)c4ccccc4C)nnc23)n1	4	28µM*
CCOc1ccc(NC(=O)c2cc3c(C)nn(-c4ccccc4)c3s2)cc1	-3	?
O=C(NNC(=S)Nc1ccc(Cl)cc1Cl)c1ccc(Cl)c(Cl)c1	·	i
COc1ccc(-c2ccnc3nc(C4CC4)nn23)c(F)c1	-5	25µM*
COc1ccccc1CNC(=O)c1cc2c(N3CCCC3)nc(C)cn2n1	13	28µM*
O=C(NCc1ccncc1)c1cc(C2CC2)nc2onc(C3CCNC3)c12 (centres undefined)	11	?
CC1(CCCCN2CCOCC2)COc2ccc(C(=O)NCc3ccco3)cc2N1 (centres undefined)	2	35µM*
C=CCO[C@@H]1C[C@H]2C(=O)Nc3ccc(-c4ccc(OC)cc4)cc3C(=O)N2C1	-12	35µM*
C[S+](=O)([O-])c1ccc(-c2cc3c(ccn3Cc3ccncc3)c(N3CCOCC3)n2)cc1	-3	25µM*
Cc1noc(-c2ccn3c(CNC(=O)COc4ccccc4)nnc3c2)n1	24	13µM*
O=C(NCc1ccc(F)c(F)c1)C1CCc2nnc(C3CC3)n21 (centres undefined)	9	·
COc1ccc(Cl)cc1-c1ccc2c(c1)C(=O)N1CCN(C(=O)CO)C[C@@H]1C(=O)N2	4	35µM*
COCC(=O)N(C1CCOCC1)C1CCN(C(=O)c2ccc(F)cc2)CC1	0	i
COc1cccc(-c2cn3cc(C(=O)NCc4cccnc4)nc3s2)c1	-14	·
COc1ccc(CCNC(=O)c2nc3sccn3c2-c2ccncc2)cc1	7	·
CCOC(=O)C1(Cc2ccc(F)cc2F)CCCN(C(=O)c2cccnc2SC)C1 (centres undefined)	-1	i
SMILES	IP6K1 inh	KDM5B inhibitor
COc1ccc2c(c1)C(C[C@H]1CN(C(=O)C3CCC3)CC[C@H]1CC(=O)O)=NCC2	16	35µM*
O=C(NCc1nnc2cc(-c3nc(C4CC4)no3)ccn12)C1CCCCC1	7	28µM*
O=C(c1ccoc1)N1CCC(Nc2cccnc2)C1 (centres undefined)	0	13µM*
CCOC(=O)c1[nH]c(C)c(C(=O)OCc2ccccc2)c1C	·	i
CN(C)C[C@@H]1CN(Cc2ccncc2)C[C@H]1NC(=O)c1ccc(Cl)cc1	8	20µM*
Cn1c(=O)oc2cc(NC(=O)Nc3ccc(F)c(Cl)c3)ccc21	·	i
COc1cccc(CN2Cc3nc(N(C)c4ccccc4)ccc3OCC2=O)c1	-9	32µM*
CCN(CC)c1cc(CCC(=O)N2CCC(C)CC2)ccn1	0	25µM*
Cn1ncc2c(C(=O)NCc3cccc(Cl)c3)cc(-c3ccc(Cl)cc3Cl)nc21	12	·
CCOCC1(C)COc2ccc(C(=O)Nc3ccc(Cl)cc3)cc2N1 (centres undefined)	-12	28µM*
Cc1cccn2cc(C(=O)N3CCC4(CCCN(CC5CCC5)C4=O)C3)nc12 (centres undefined)	7	i
COc1cccc(-c2cc3c(=O)n(CCNC(=O)c4ccc(C)cc4)ccn3n2)c1	-13	18µM*
COCCCn1c(=O)c(C(=O)N2CCN(C(=O)C3CCCC3)CC2)nc2cccnc21	13	·
Cc1cn2nc(C(=O)NCc3ccc(F)cc3)cc2c(N2CCSCC2)n1	-1	?
Cc1cccc(-n2c(SCC(=O)N3CCCCC3)nc3ccccc3c2=O)n1	·	i
CCc1c(C)sc(NC(=O)c2cc(-c3cccc(C)c3)nc3ccccc23)c1C#N	·	i
Cc1ccc(S(=O)(=O)c2nnn3c2nc(NCCCOC(C)C)c2ccccc23)cc1C	8	?
O=C1COc2ccc(-c3ccncc3)nc2CN1Cc1ccc(C(F)(F)F)cc1	-9	40µM*
COc1ccc2c(c1)CCN=C2C[C@H]1CN(S(C)(=O)=O)CC[C@H]1CC(=O)O	4	?
Cc1ccc(NC(=O)CCc2ccnc(N3CCCC3)c2)c(C)c1	-12	32µM*
COc1ccc(Cl)cc1NC(=O)N1CCC2(CC1)N=C(c1ccc(C(C)(C)C)cc1)C(=O)N2	·	i
COc1cc2c(cc1OC)C(C[C@H]1CN(C(=O)C(=O)O)CC[C@H]1CC(=O)O)=NCC2	0	i
COc1cccc(CN2Cc3nc(-c4ccc(F)cc4)ccc3OCC2=O)c1	-15	i
COCCN=C1Nc2ncccc2NC12CCCN(C(=O)c1cccc(OC)c1)C2 (centres undefined)	3	32µM*
Cc1ccc(Cl)cc1-n1nc(-c2c(C)nc3scc(CC(=O)NCC(C)C)n3c2=O)cc1C	7	22µM*
SMILES	IP6K1 inh	KDM5B inhibitor
CC1(C)Cc2c(sc(NC(=O)C(=O)NCc3cccnc3)c2C#N)CO1	·	i
COc1ccccc1-c1ccc(CN2CCCCC2C(=O)NCCc2ccccc2)cc1 (centres undefined)	-2	·
O=C(c1ccc(C(F)(F)F)cc1)N1CCCC(C(=O)N2CCCC2c2nc3ccncc3[nH]2)C1 (centres undefined)	-11	·
O=C(CSc1nnc2[nH]c(=O)c(Cc3ccccc3)nn12)Nc1cccc(Cl)c1	·	i
COc1ccc(-c2nnc3ccc(NCC(C)C)nn23)nc1	-16	35µM*
C=CCN(CCSc1ccccc1)C(=O)c1cnc(NCC)nc1	12	?
COC(=O)c1ccc(COC(=O)CC23CC4CC(CC(O)(C4)C2)C3)cc1	·	i
OCC1CN(c2ncccn2)CC12CCN(Cc1cccc(Cl)c1F)CC2 (centres undefined)	-2	?
CC(C)Cc1nn2c(=O)cc(COC(=O)c3ccccc3NC(=O)c3cccs3)nc2s1	2	i
COc1ccc(Cl)cc1-c1ccc2c(c1)C(=O)N1CC[C@H](N)C[C@H]1C(=O)N2	-11	?
COCCN1Cc2nc(Nc3ccc(F)c(Cl)c3)ccc2OCC1=O	-13	i
O=C(C1CCCC1)N1CCC2(CCCN(Cc3cccc(F)c3F)C2)C1 (centres undefined)	-7	i
Cc1noc(C)c1S(=O)(=O)Nc1cccc(C(F)(F)F)c1	·	i
COCC(=O)N1CC(N2C(=O)c3c(c(C)nn3-c3ccccc3)C2C2CC2)C1 (centres undefined)	6	·
O=C(c1nccc2ccccc12)N1CCc2c(nc3cc(-c4ccccc4)[nH]n3c2=O)C1	19	?
COCC(=O)N1CCN2C(=O)c3cc(-c4cccc(C(F)(F)F)c4)ccc3NC(=O)[C@H]2C1	-5	28µM*
CCOC(=O)c1oc2ccc(S(=O)(=O)NCC3Cn4cccc4C(=O)N3C)cc2c1C (centres undefined)	0	i
Cc1nc(-c2ccc(Cl)cc2)sc1C(=O)NC1C=CS(=O)(=O)C1 (centres undefined)	·	i
COc1cccc(-c2c(C(=O)NCc3ccccn3)nc3sccn23)c1	0	·
